Laboratory results taken from the supplement of paper PMC3334620.
In all, about 33,000 sequences were measured (“E-score (-0.5 to 0.5)”: median about -0.01, highest 2% from about 0.26 on). The entries come from a sample that favours the highest values as a whole.

molecular target: Ste12 (UniProt P13574); assay: PBM E-score (8-mer binding enrichment) (E-score (-0.5 to 0.5)); higher = stronger / more preferred TF binding; conditions: protein concentration: 200 nM; construct: GST-DNA-binding domain
Procedure, shortened: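 For each ungapped eight-base word taken together with its reverse complement, the Universal PBM Analysis Suite assigned an E-score. Binding data came from GST-tagged yeast transcription factors, applied at about 100-200 nM, on universal all-10-mer Agilent arrays made double-stranded by primer extension. Fluorescent anti-GST marked bound protein, and scans were normalised with masliner.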

Sequence of UniProt P13574 (P13574 whole entry, the tested form may be a part): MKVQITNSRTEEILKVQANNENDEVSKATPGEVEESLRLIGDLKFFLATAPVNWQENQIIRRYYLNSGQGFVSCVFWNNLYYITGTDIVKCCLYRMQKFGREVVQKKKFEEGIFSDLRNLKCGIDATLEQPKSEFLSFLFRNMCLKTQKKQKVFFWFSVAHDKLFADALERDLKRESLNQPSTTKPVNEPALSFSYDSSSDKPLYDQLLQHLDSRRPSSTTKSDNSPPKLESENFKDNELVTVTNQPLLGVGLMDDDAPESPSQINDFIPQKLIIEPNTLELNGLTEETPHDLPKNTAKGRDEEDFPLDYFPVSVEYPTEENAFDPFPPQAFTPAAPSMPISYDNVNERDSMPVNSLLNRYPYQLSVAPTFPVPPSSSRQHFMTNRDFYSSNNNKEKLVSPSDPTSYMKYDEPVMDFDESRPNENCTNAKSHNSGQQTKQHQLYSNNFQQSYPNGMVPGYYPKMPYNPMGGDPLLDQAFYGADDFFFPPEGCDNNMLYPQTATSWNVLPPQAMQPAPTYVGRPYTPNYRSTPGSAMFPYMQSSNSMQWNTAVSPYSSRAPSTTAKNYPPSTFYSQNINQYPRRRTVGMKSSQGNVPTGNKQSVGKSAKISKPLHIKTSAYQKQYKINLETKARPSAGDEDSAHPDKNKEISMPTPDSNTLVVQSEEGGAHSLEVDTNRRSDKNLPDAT

Sequence	PBM E-score
GCCACCCC	-0.0121
GGCAAAAC	0.133
AACGTTTA	0.00807
ACACAAAT	0.108
TAAATATA	0.321
TCTTCTCA	0.019
CTAGGGCA	-0.159
ATTAAAAA	0.295
AGAAAAAC	0.146
GAGTTTCC	-0.00944
CTTTCGGA	0.0344
TAAGTGCA	-0.104
TATTTTAA	0.301
GATGGAAA	0.0433
ACCCTCCA	-0.0426
ATGATACA	0.294
TAACATGA	0.098
CTCCACAA	0.00925
ATTATCCC	0.0652
GCGACCCC	0.0725
CGACAGAC	-0.00066
AACCATCT	0.0768
ACAGCGAG	-0.00798
AGGGAGGA	-0.192
AGGTAGCC	-0.26

Sequence	PBM E-score
ATAAAAAT	0.241
ACGCGCGC	0.122
CGTGTTTA	0.0319
AAGAATGA	0.209
CCTCTACG	-0.283
AAAAAGAA	0.289
CGTAGCAA	0.00941
ATCAGGGG	-0.128
CTTTAGCC	-0.029
CACCCAAC	-0.0687
CCCGACGA	0.284
CTCTGAAG	-0.104
AGTGAGCG	-0.176
GCTGCGCA	-0.229
ATCTAAAC	0.127
TATCAACA	0.149
ATAAATTG	0.321
CAGGGTAG	-0.114
AAAACCAA	0.209
AAATCTGC	0.0398
AAAGTTTC	0.329
ACATTTAG	-0.0629
GACTATCA	-0.0567
ATTTTTAA	0.28
CGCTCCAG	0.0315

Sequence	PBM E-score
CCAAGAAC	-0.11
CGCGGGAA	0.161
AAATAGAT	0.275
AGCCGGCG	0.106
CTGTTTAA	0.22
CGAAGCCC	-0.192
GGATACTA	0.0524
CTATAAAA	0.235
CATTTAAG	-0.0794
ATCGCGCG	0.0537
AATGTAAT	0.187
ATGTCTCA	0.289
ACTGACAA	0.0676
ATTGAAGA	0.00866
CTCGATAC	0.155
TCGTTTAA	0.155
GGAACGCC	-0.017
CGCGCTAC	0.00148
CTATATAC	0.162
AGACCGTA	-0.0932
ACAATTAC	0.087
AATGAAAG	0.0381
AGTAGGCG	-0.256
CGGTTTAA	0.00247
GCTTTTTA	0.271

Sequence	PBM E-score
GACTACTC	-0.0788
ATTGCCCC	0.0929
GCATCTAC	0.0977
AAGATGAA	0.18
TCCCCACA	-0.0875
AGCCTCTG	-0.135
ATAAAACC	0.294
CAAAGTAA	0.125
AGTTTCCA	0.212
AATCCAAA	0.14
CCCTTGCG	-0.0882
TAAACGCA	-0.0738
GCATCCGA	-0.0885
CGCATGAC	-0.0101
AAATAATA	0.257
CGAGTCAC	-0.0334
AACTATTA	0.0788
ATTGAAAC	0.398
ACAAGCAA	-0.00365
CCATGAAG	-0.0229
ATGAAATC	0.185
CTGGGGGC	-0.233
GATAAAAC	0.327
GATGAGTA	0.0183
GTGTTCCA	0.141

Sequence	PBM E-score
ATCTCAGC	-0.112
AACGCCCT	-0.0731
CATGGTGG	-0.0711
TCATGAGA	0.0861
ATGCCTCG	0.00724
CATGTAAA	0.027
ATAAAAAA	0.248
ATCATAAA	0.0612
ACCGCGCC	-0.034
GAAACCGC	0.351
ACGTTTCG	0.297
ACACTTCC	-0.0741
ATCTAAAT	0.172
GAGACCTA	-0.0109
GAATAAGC	-0.0403
GAACATAA	0.148
AACGTTGG	0.038
ATCAAAAT	0.192
AGAAAAAA	0.19
CATTTTAA	0.27
AAGTGCAA	-0.0141
GAAGACTA	-0.0635
CAAATAAG	0.0883
CATTAAAA	0.27
AAAACAAG	0.104

Sequence	PBM E-score
ATCATTAG	0.0954
GTGATACA	0.195
CACCCTGA	-0.00848
CTTGTGTA	0.0226
GGCCACAA	0.0783
ACGCCAGT	-0.084
CGTTTCAC	0.453
ACCATAAG	-0.16
AGCCTGTC	-0.181
GAATTTAA	0.0395
ATTTCACA	0.205
ATAAAATA	0.257
AGCCTTAT	0.0824
GATTCTGA	0.0395
ACTAATAG	0.0525
AAAATTAT	0.337
ACAATATA	0.271
ATGTCTGG	0.0356
GCCGCAGC	0.00254
AACTTTAT	0.165
GGTTTCCA	-0.0565
CGTCGCGC	0.00057
AACAATTG	-0.0846
ACGGGCCC	-0.199
TTATGAAA	0.431

Sequence	PBM E-score
CACATAGA	-0.0651
TGTTACAA	0.387
CTCAAGCA	-0.0187
TGGCCAAA	0.0505
GGTTACAA	0.284
CTAACCAA	0.186
ATTTAGGA	-0.039
CACTTTAA	0.159
ACAAAACC	0.171
CTTGGCTA	0.0252
CTAAAACC	0.192
GTAACAGA	0.334
ATTAATTA	0.237
ATCCAAGA	0.136
CTTAGGGA	-0.316
CTATGAAG	0.0327
ACTGAGCC	-0.00502
CTGAAATC	-0.0192
CCCAGACC	-0.0973
GGGGGGGA	-0.298
CACGAAAA	0.243
CCCAGCGG	-0.192
AACCTTAT	0.138
CAAACATC	0.192
GCCCCGCC	0.33

Sequence	PBM E-score
ATAAAACG	0.37
AGATGGCT	-0.0505
ATTTAAAA	0.314
AAAATGAA	0.27
CGGAAAAA	0.343
CTGACTAC	-0.129
TATATGAA	0.17
GATGAACC	0.062
GCTTAAAC	-0.0138
CGATAGTC	-0.186
ACCTTCTC	0.0171
ACTAATAT	0.288
ACAAACCT	-0.111
GGAAACAC	0.225
AATTTTAA	0.318
CGATTAAA	0.073
GAGTTGTA	-0.0493
GGCAAAAA	0.346
TCACCAAA	0.177
AAATTTGC	0.0182
AGAAGACT	-0.22
ACCTCCCA	-0.187
TGAAAAAA	0.293
CTAAAAAA	0.278
AGTTACAA	0.157

Sequence	PBM E-score
TGGAAAAA	0.302
AAAATGGA	0.237
GGTAACCA	-0.12
CTTGCGAC	-0.128
ACCCAAAA	0.13
AACAACCG	0.0778
ATGGTTTC	0.28
CCCACCCG	0.358
ATCGTTTC	0.35
CAAACGAC	0.128
GGTTTTAA	0.298
TGGTGACA	0.048
AGTTTGAA	0.174
TCATGAAA	0.27
AGCTGAAA	0.264
CAAAATAC	0.115
ACAACTGA	0.293
GAATGAAC	0.016
ATAAATTC	0.102
TATAATAA	0.141
GGGTAAAC	0.119
GGCAATGA	-0.192
GGGTTTCA	0.435
GACATTTA	-0.0124
AGTCCACA	-0.173

Sequence	PBM E-score
AACTGAAC	0.0813
CTACCAAA	0.0171
CTGGCTAA	-0.0552
ATTTATTC	0.121
CCATTGCA	0.0632
TAAAACAA	0.261
ACCAGTTC	0.0206
AGTAAACA	0.0888
ACTAATAC	0.131
ATGTATCG	0.0479
ACCCCTCC	0.229
ACAAGAAA	0.28
CAGTGTGC	-0.187
CAACAGCC	-0.0347
ACTCGAAT	-0.144
AGGGTCTC	-0.153
ACTCCCCG	0.07
AAAGAAAA	0.351
GAAACCAA	0.355
AGAGGGAG	-0.106
AATGAACC	0.105
TTCCAAAA	0.277
GGGGTTCA	-0.0134
GAAAATTA	0.206
AATAAAAC	0.245

Sequence	PBM E-score
ACTTGAAG	0.119
CGTTTCGA	0.195
GGCCCGCC	0.0329
GAATCGAA	0.296
GATGAAAA	0.281
CAATCGAA	-0.021
ACGAAAGG	0.0336
ACTTTGAC	-0.101
AACTCAAG	-0.00801
ACAAATTG	0.177
CGAAATAA	0.131
GCGCTTCC	-0.0472
ACCAACAG	-0.042
CCAAAACG	0.254
AGATCTCA	0.0566
ACTAGAAC	-0.0111
ACCCCACC	0.373
CCCTTAGC	-0.0617
CAAACTTA	0.276
CTCATAAA	-0.00236
AAAATGAC	0.121
AACAGTAT	0.108
CTGATACC	0.0308
AATTAAAC	0.241
CTTTGAAA	0.318

Sequence	PBM E-score
GGTTCATA	-0.0487
AATGGGGG	-0.187
CAGAATAC	0.0945
AACAACGC	0.111
GTTTGAAA	0.409
GAAAAAGA	0.241
ATATTGAT	0.248
TACGCAAA	-0.0817
CTGTTTAC	0.0415
GAGTTTCA	0.407
GCGTCTCA	0.166
GGTGACAA	0.0614
AAGCGAGA	0.108
AGGCGAAG	-0.178
ATTTAAAT	0.327
ACGACAGT	-0.147
GATTAAAA	0.234
GTCTGATA	0.16
CATGATCA	0.0535
ATCCTACG	-0.141
TGGGCCAA	-0.177
ACAGACTG	0.0359
AGTTTCAT	0.428
AAACAGTT	0.245
CTTTTTAA	0.104

Sequence	PBM E-score
GGCACTTA	-0.157
TATGGACA	-0.00254
AGTTTTAT	0.275
GTGTACAC	-0.224
CCTTTCAG	-0.115
AAACGCGT	0.255
GCCTATTA	0.0234
ATATTTCA	0.139
ACGGCATG	-0.107
CGGAAGAA	0.0583
TTTACAAA	0.294
AATTTCAT	0.0623
ATCAAACA	0.27
CGATACAA	0.0267
CTTCGAAA	0.132
GCCTATCC	-0.214
ACTAGGTG	-0.199
ACAGAATA	0.0915
ATTTTACG	0.243
CACACCAA	0.115
AAATGATT	0.197
ATTTATAA	0.267
TGTACAAA	0.0309
ACGGGTCT	-0.211
ATGTGAAA	0.202

Sequence	PBM E-score
CAAAAGAA	0.156
ATTAAACC	0.156
TCAACTCA	0.0748
AAAAACGA	0.272
AGATAAAA	0.245
CTTCTAAC	-0.0172
CAAACACG	0.17
CAATATAC	0.116
ACAGGATG	0.0588
AAAAAAAG	0.294
AAATATAC	0.225
CAACACCG	-0.103
AAAACGCG	0.285
GTGTTGCA	0.159
ACGAATGA	0.135
GGTAACAC	0.0298
GAAACGTC	0.303
AACACATG	0.128
ATTAAAGC	0.0638
CAGGTTTA	0.0837
